Assay outcomes (PubChem)
Pf growth 96h: Primary qHTS for delayed death inhibitors of the malarial parasite plastid, 96 hour incubation; P. falciparum luciferase reporter growth, 96 h; Potency, µM (titrated, usually from 28.7 µM), for inactives: at the top dose activity change, negative = inhibition, hits mostly inhibitors; 6.9% of 320,000 active; AID 504834, 2011
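Two-generation exposure (96 h) targets delayed-death phenotype. Reporter parasites carrying integrated firefly luciferase, in red cells at 2% hematocrit and 0.05% parasitemia final, kept at 37 C, 5% CO2; luminescence loss indicates inhibition.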
Pf growth 48h: Primary qHTS for delayed death inhibitors of the malarial parasite plastid, 48 hour incubation. P. falciparum luciferase growth in erythrocytes, 48 h. Potency, µM (doses to about 28.7 µM), inactives show top-dose activity change, negative = inhibition, actives largely listed as inhibitors. 5.9% of 310,000 active. AID 504832, 2011
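Erythrocytes infected with P. falciparum carrying an integrated firefly luciferase reporter (2% hematocrit, 0.1% parasitemia final) were exposed to compounds in RPMI 1640 with 0.5% Albumax at 37 C, 5% CO2. Growth inhibition was scored as reduced luminescence.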
VACV Venus inh: qHTS for Stage-Specific Inhibitors of Vaccinia Orthopoxvirus: Venus Reporter Primary qHTS; Vaccinia virus Venus reporter expression, fluorescence; AID 720580, 2013; 0.46% of 330,000 active; Potency, µM (highest dose often 36.5 µM), without a hit: top-dose activity change, negative = inhibition, hits mostly inhibitors; calls by dose curve; tested in A549 cells; also: nearly all actives have a fitted effect of over 30% in size
AMA1-RON2 inh: qHTS for Inhibitors of AMA1-RON; Towards Development of Antimalarial Drug Lead: Primary Screen | Plasmodium falciparum AMA1 (3D7) - RON2 peptide interaction | AlphaScreen AMA1-biotinylated RON2 peptide binding | Potency, µM (top dose mostly 58.2 µM), inactives show at the top dose activity change, negative = inhibition, most hits filed as inhibitors | 0.2% of 360,000 active | AID 720542, 2013;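 also: 0% = vehicle wells and -100% = peptide control; nearly all actives have a fitted effect of over 45% in size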
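AMA1 (3D7) with his tag at 25 nM final met compounds first, then biotinylated RON2 peptide at 25 nM; detection used donor plus acceptor beads, 10 µg/mL apiece, read by AlphaScreen after 30 min at room temperature.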
VACV mCherry inh: qHTS for Stage-Specific Inhibitors of Vaccinia Orthopoxvirus: mCherry Reporter Primary qHTS | Vaccinia virus mCherry reporter infection, fluorescence | Potency, µM (highest dose often 36.5 µM), for inactives: top-dose activity change, negative = inhibition, actives largely listed as inhibitors | 0.63% of 310,000 active; calls by dose curve; tested in A549 cells; also: nearly all actives have a fitted effect of over 35% in size
* marks the source's active call; other numbers are inactive results; i = inactive; ? = inconclusive; . = not tested or not shown; [ ] = remark or other dose. Compounds with a hit are over-represented: about 8.7% of the library has one in this group of screens. Unless noted, calls follow the shape of the dose curve; as a rule, active = well fitted curve in the direction sought with a large enough effect; inconclusive = small, poorly fitted or top-dose-only effect, or another doubt; inactive = no such curve, though single readings can be large; an effect the other way counts as inactive or inconclusive. Unless noted, % is scaled to controls: 0 for no effect and ±100 for the full control effect; potency is read from the fitted curve at half-maximal effect.

SMILES | Pf growth 96h | Pf growth 48h | VACV Venus inh | AMA1-RON2 inh | VACV mCherry inh
Clc1ccc2nc(N3CCNCC3)nc(-c3ccccc3)c2c1 | 9.0%[5.75 µM] | 11.7µM* | -18.0% | 20.5% | -30.9%
COc1ccc(N2CCN(CC(O)COCCOc3ccc(Br)cc3)CC2)cc1 (configuration not stated) | -27.9% | -7.6% | 1.2% | -19.1% | -22.2%
CCn1c2ccccc2c2cc(CN3CCN(C(=O)c4ccco4)CC3)ccc21 | 8.28µM* | ? | -25.4% | ? | .
Cc1ccccc1C1c2[nH]c3ccccc3c2C[C@H]2C(=O)N(c3ccccc3C(=O)NCCN3CCOCC3)C(=O)N12 (some centres not stated) | ? | ? | 13.8% | -15.5% | 1.9%
CCC(c1nnnn1C(C)(C)CC)N(CCCO)Cc1cc2cc(C)cc(C)c2[nH]c1=O (configuration not stated) | 10.4µM* | 8.28µM* | ? | -6.6% | .
CCc1nc(N2CCC3(CC2)OCCO3)c2nnn(Cc3ccccc3Cl)c2n1 | -1.6% | ? | -20.6% | -22.1% | -0.8%
COCCCNC(=O)CCCn1c(SCC(=O)c2ccc(Br)cc2)nc2c(sc3ccccc32)c1=O | . | . | -5.3% | . | -10.3%
COc1ccc(NC(=O)c2ncoc2-c2ccco2)cc1Cl | . | . | -28.0% | . | -23.3%
c1ccc(-c2ccc(OCCCNC3CCCC3)cc2)cc1 | 2.7% | 13.1µM* | -19.3% | -4.6% | ?
CCOc1ccc(CN2CCN(CC3=Cc4cccc(OC)c4OC3)CC2CCO)cc1 (configuration not stated) | ? | 10.4µM* | . | -5.9% | .
CCc1cc2c(-c3ccccc3)cc(=O)oc2cc1OCC(C)=O | 13.1µM* | -23.6% | -9.3% | 33.6% | -18.9%
CCOc1ccc(C(=O)C[n+]2cccc3cc(C)ccc32)cc1 | 7.1% | 8.28µM* | 4.4% | -9.9% | i
S=C(NCc1ccccn1)Nc1cccc(Cl)c1 | 2.9% | 9.1% | -4.8% | 12.3% | -15.7%
CCN(CC)S(=O)(=O)c1ccc(N2CCOCC2)c(NC(=O)C2=COCCO2)c1 | 2.08µM* | 3.29µM* | -5.8% | -9.7% | -9.6%
COc1ccccc1[C@@H]1C(c2ccccc2)=NN(c2ccccc2)[C@H]1C(=O)N1CCOC1=O | . | . | -20.7% | 37.9% | -8.5%
Cc1cccc(Nc2nc(N)c([N+](=O)[O-])c(N3CC(C)OC(C)C3)n2)c1 (configuration not stated) | ? | ? | . | -6.8% | .
CCCn1c(CCC(=O)Nc2ccc(OCC)cc2)nc2cccnc21 | . | . | -6.4% | . | 8.3%
COc1ccccc1CC(NC(C)=O)C(=O)NC1CCN(C(=O)c2ccc([N+](=O)[O-])cc2)CC1 (configuration not stated) | 6.57µM* | 0.0% | -10.3% | -6.1% | i
Oc1c(C(c2ccccc2)N2CCC3(CC2)OCCO3)sc2nc(-c3ccco3)nn12 (configuration not stated) | . | . | -5.8% | . | -10.8%
Oc1ccccc1N1CCN(CC(O)COC2CCCc3ccccc32)CC1 (configuration not stated) | ? | 9.28µM* | . | 11.8% | .
CC[C@H]1OC(=O)[C@H](C)C(=O)[C@H](C)[C@@H](OC2O[C@H](C)C[C@H](N(C)C)[C@@H]2O)[C@@](C)(OC)C[C@@H](C)C(=O)[C@@H](C)C2N(CCCCn3cnc(-c4cccnc4)c3)C(=O)O[C@@]21C (some centres not stated) | 13.5µM* | ? | . | . | .
CCCn1c(=O)c2sccc2n2c(CCCC(=O)Nc3ccc(C)c(F)c3)nnc12 | . | . | 1.6% | . | -4.8%
COc1ccc(CCn2c(=O)c3cccnc3n(CC(=O)Nc3c(C)cc(C)cc3C)c2=O)cc1OC | . | . | -2.7% | . | -16.2%
Cc1c(Cl)cccc1NC(=O)CCS(=O)(=O)c1ccc2c(c1)CC(=O)N2C | . | . | -3.3% | . | -11.9%
CC1=Nc2cc(C(=O)NC3CCCC3)ccc2Sc2ccc(C)cc21 | . | . | ? | . | -7.4%
SMILES | Pf growth 96h | Pf growth 48h | VACV Venus inh | AMA1-RON2 inh | VACV mCherry inh
CC[C@]12c3[nH]c4ccc(Cl)cc4c3CCN1C(=O)[C@@H](CC(=O)NCC13CC4CC(CC(C4)C1)C3)C[C@@H]2C(=O)N1CCN(C(=O)C2CC2)CC1 | . | . | 10µM* | -5.2% | -19.6%
CCN(CC)c1ccc(Nc2cc3n(c(=O)n2)CCc2cc(OC)c(OC)cc2-3)cc1 | 10.4µM* | ? | ? | ? | ?
C=CCC[C@H](Cc1ccc(F)cc1)C(=O)OC[C@H](Cc1c[nH]c2ccccc12)NC(=O)[C@@H](CC=C)CC(=O)N[C@H](CO)Cc1ccccc1 | . | . | 11.2µM* | -2.9% | -28.7%
Cc1cc(C(=O)OCC(=O)N2CC(=O)Nc3ccccc32)c(C)n1-c1ccc(F)cc1 | 2.62µM* | 4.65µM* | -21.7% | 8.4% | -0.3%
O=C(NCCc1nnc2n1CCN(Cc1ccc(F)c(F)c1)CC2)c1ccoc1 | . | . | -7.1% | . | -9.4%
COc1ccc(O)c(/C=N/NC(=O)CN2CCS(=O)(=O)CC2)c1 | -5.3% | -15.1% | -1.4% | 99.3% | 3.16µM*
CCNc1ccc(/C=C/c2ccnc3ccccc23)cc1 | . | . | 15.4% | . | -14.2%
CC[C@@H](C)[C@H](NC(=O)OCc1ccccc1)c1nnc([C@@H](NC(=O)OCc2ccccc2)[C@@H](C)CC)o1 | 10.4µM* | 10.4µM* | -18.4% | 52.3% | i
COC(=O)C1=C(C(=O)OC)[C@@H]2N(C)c3ccc(OC)cc3[C@@]23C[C@@H](C(=O)OC)N(C(=O)C2CCC2)C3=N1 | 50.8% | ? | -10.5% | ? | i
CNc1nnc(Sc2ncccc2[N+](=O)[O-])s1 | ? | 9.28µM* | -11.0% | 0.9% | -15.7%
Cc1cc(-c2ccccc2)nc2cc(C(=O)Nc3cc(C(F)(F)F)ccc3Cl)nn12 | . | . | -6.9% | . | -3.6%
CC(C)c1ccc(S(=O)(=O)N2CCC(N3CCN(Cc4ccccc4)C(=O)C3=O)CC2)cc1 | . | . | -12.8% | . | -25.4%
CCOc1ccc(NC(=O)CSc2nc3c(c(=O)n2C)SC(C)C3)cc1 (configuration not stated) | 7.38µM* | 13.1µM* | -21.1% | -5.2% | -10.1%
Cc1cccc2cc(CNCCCN3CCCC3=O)c(N3CCN4CCCC4C3)nc12 (configuration not stated) | . | . | -18.8% | . | i
O=C(N[C@@H]1c2ccccc2C2(CCN(C(=O)c3cc4ccccc4oc3=O)CC2)[C@H]1O)c1cccnc1 | . | . | -7.7% | . | -0.5%
CCOC(=O)c1c(Nc2ccc(OCC)cc2)nnc(-c2ccccc2)c1-c1ccccc1 | . | . | -14.9% | . | -14.8%
CCN(CC)S(=O)(=O)c1cc(NC(=O)C(C)N2CCN(c3ccccn3)CC2)ccc1C (configuration not stated) | 3.7µM* | 11.7µM* | -13.6% | -4.3% | -2.9%
CC(Sc1ccc(S(=O)(=O)N2CCCC2)cn1)C(N)=O (configuration not stated) | -13.4% | -5.1% | -13.6% | 8.6%[11.6 µM] | -15.6%
Cn1cnc([N+](=O)[O-])c1Sc1nc(N)nc2c1ncn2C1CC(O)C(CO)O1 (configuration not stated) | . | . | ? | 6.3% | 6.31µM*
CCOC(=O)C1=C(C)Nc2nnnn2C1c1ccccc1Cl (configuration not stated) | -19.3% | -26.6% | -19.0% | -7.5% | .
COc1cc(SC#N)ccc1N=Cc1c(C)[nH]n(-c2cccc3ccccc23)c1=O | 0.738µM* | 9.28µM* | -15.6% | -7.6% | .
O=C(N[C@@H]1c2ccccc2C2(CCN(Cc3c(O)ccc4ccccc34)CC2)[C@H]1O)c1ccccc1 | . | . | 0.0% | . | -5.8%
Cc1cc(NC(=O)c2cc(-c3ccc(Br)cc3)on2)nn1Cc1ccc(Cl)cc1 | . | . | -16.1% | . | -16.3%
CCCCOc1ccc(NC2=NC3(CCCC3)N=C(N)N2)cc1 | ? | 1.17µM* | . | -11.5% | .
